Measured values published in article PMC7819943, “Rice protein-binding microarrays: a tool to detect cis-acting elements near promoter regions in rice”.
The full ranking holds about 68,000 sequences; the median of “fluorescence intensity (a.u.)” is about 9,100, and the highest 2% start at about 16,000. Only a selection was taken, and the highest values are over-represented in it overall.

These sequences were tested against OsWRKY34 (Oryza sativa, UniProt Q0JBA9 1-250) (assay: protein-binding microarray (RPBM); PBS, 2% BSA, 51.3 ng/ul salmon testes DNA, 50 uM zinc acetate, 200 nM TF, 25 C, 1 h; high values mean tight binding). Conditions: protein: recombinant; tags: N-terminal polyhistidine and DsRed monomer fusion (pET32a); label: CyDye5-dUTP incorporated in the synthesized complementary strand; 3' TTTTT single-stranded linker to array surface; dsDNA, one strand shown.
Sequence of OsWRKY34 (Q0JBA9 entry or part of it): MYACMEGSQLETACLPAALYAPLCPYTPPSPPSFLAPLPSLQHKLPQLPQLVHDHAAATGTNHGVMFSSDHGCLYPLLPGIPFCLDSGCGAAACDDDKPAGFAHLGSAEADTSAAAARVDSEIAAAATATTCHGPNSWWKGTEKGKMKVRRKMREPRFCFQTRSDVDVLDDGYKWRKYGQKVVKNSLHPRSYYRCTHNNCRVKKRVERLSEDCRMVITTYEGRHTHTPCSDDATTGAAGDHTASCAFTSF
How it was run: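 Using Ni–NTA, transcription factors fused N-terminally to polyhistidine and DsRed were purified after expression in E. coli BL21-CodonPlus. These were incubated at 200 nM with a blocked, double-stranded custom Agilent array for 1 h at 25 °C in a buffer containing 50 µM zinc acetate, and the array was washed. The binding signal is per-feature fluorescence intensity (arbitrary units) on an Axon 4000B scanner.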
For “CACTCTCTCTCGCTGTCTTTCTCTCCTTCCATTTCATTTCCGGAGTCACCTAGTGCAG”, the binding signal was 8250 fluorescence intensity (a.u.).
For “GGTGGTTCTTGCTTCACACAATCTGGCGCGCTTCAGAACACGGAGTCACCTAGTGCAG”, the binding signal was 13300 fluorescence intensity (a.u.).
In the case of “GGGTGTGTAAGGGTAGGTGGAGGGGTGGGTGATGCGAGATCGGAGTCACCTAGTGCAG”, the binding signal is reported as 20400 fluorescence intensity (a.u.).
“GTGGGTTCTTTGTGGGGTCTCTTATAGTTTTCACTGCCAGCGGAGTCACCTAGTGCAG” was tested, and the binding signal was 20500 fluorescence intensity (a.u.).
In the case of “CCATCTCCTTCAGCCTTCGCTTCATCTGGTCGAGCTCCTGCGGAGTCACCTAGTGCAG”, the binding signal is reported as 9080 fluorescence intensity (a.u.).
“TCCTTCTCTGACTCTGTCTTGGCCATCCTATTCCTAGCTCCGGAGTCACCTAGTGCAG” was tested, and the binding signal was 10600 fluorescence intensity (a.u.).
“TCTTCGTCGACACCACCCCAGCCGGTGTCCCCACGCGCTCCGGAGTCACCTAGTGCAG” was tested, and the binding signal was 10100 fluorescence intensity (a.u.).
With “GCTCGGTGTGGCGATCTCACAGCCGCATATCGCATTTCACCGGAGTCACCTAGTGCAG” the binding signal was 8680 fluorescence intensity (a.u.).
With “ACACGGCCACCCGCATCCGCACCACCCGCAAGCCGCGACGCGGAGTCACCTAGTGCAG” the binding signal was 9450 fluorescence intensity (a.u.).
For “ATTGTCCATGATGTTCTTCCTTTTCTTTTTCGTTGTCAAACGGAGTCACCTAGTGCAG”, the binding signal was 10300 fluorescence intensity (a.u.).
With “ATTTGATCCTCTTTTTTCAACTTTGCTTATTTGACCCTTCCGGAGTCACCTAGTGCAG” the binding signal was 11100 fluorescence intensity (a.u.).
With “CACGCTGCACTGCACCGCTTTACGCCATCTCGCCAATTTTCGGAGTCACCTAGTGCAG” the binding signal was 10300 fluorescence intensity (a.u.).
With “CCTCATCCCGTCCAGCGTTCACCCGACGTCGCCCGTCGCACGGAGTCACCTAGTGCAG” the binding signal was 10500 fluorescence intensity (a.u.).
With “AATGTATGACACCGTTGACTTCTTGACCAACGTTTAACCACGGAGTCACCTAGTGCAG” the binding signal was 18700 fluorescence intensity (a.u.).
With “AATACTCCTCTACTCATATTAGTACAATATCACAAACTTACGGAGTCACCTAGTGCAG” the binding signal was 8250 fluorescence intensity (a.u.).
With “GTATTTTCGATTGTTTACACTATAATTAGACTGTTTTATACGGAGTCACCTAGTGCAG” the binding signal was 8600 fluorescence intensity (a.u.).
“GGTTGCTGTGGTTGGCGAGGTGGGGTGGGGCTTGGAGTAACGGAGTCACCTAGTGCAG” was tested, and the binding signal was 27400 fluorescence intensity (a.u.).
In the case of “CTTTTGACTGCCACAGTGTGTTAGGTATATGTTTGTTTCACGGAGTCACCTAGTGCAG”, the binding signal is reported as 11700 fluorescence intensity (a.u.).
In the case of “GGGGATTTTTGTACGCTCACGGCATTTTTTTTGTCAGCGACGGAGTCACCTAGTGCAG”, the binding signal is reported as 17500 fluorescence intensity (a.u.).
With “CGGGCGATTCTAGGGTTATGGTTAGGGTTTTTTTTATTTTCGGAGTCACCTAGTGCAG” the binding signal was 14500 fluorescence intensity (a.u.).
“GTAGCCGCTTCCTGCCTTCCTTCCCCTTGCTCTTGCATTTCGGAGTCACCTAGTGCAG” was tested, and the binding signal was 8340 fluorescence intensity (a.u.).
In the case of “ATATCTCATACTATCTCTCTTCCGTCGTTCCGTGTTGGCCCGGAGTCACCTAGTGCAG”, the binding signal is reported as 10900 fluorescence intensity (a.u.).
For “CAAGTTATTGACTTTTGGTCATGATGTTACTATTCATCTTCGGAGTCACCTAGTGCAG”, the binding signal was 9120 fluorescence intensity (a.u.).
In the case of “AACTTCAGTCCTTTTCCATCACATCAACCTGTCATATACACGGAGTCACCTAGTGCAG”, the binding signal is reported as 8220 fluorescence intensity (a.u.).
“CCACCTGCTCGCCGTCGACGCCGCCCTCGCCATCTTCAATCGGAGTCACCTAGTGCAG” was tested, and the binding signal was 12800 fluorescence intensity (a.u.).
“CTCCCGCCGTCTCCGTCACCGTCTACCGTTTGCTCCAGTGCGGAGTCACCTAGTGCAG” was tested, and the binding signal was 9530 fluorescence intensity (a.u.).
In the case of “CATAGTCGTCTTCCTCGATCAATCCGCTCCGCTCCGTCTTCGGAGTCACCTAGTGCAG”, the binding signal is reported as 8440 fluorescence intensity (a.u.).
In the case of “GTGCGGTTTTTCTCCTGGTTCTTTTGTGTACTTTATACCACGGAGTCACCTAGTGCAG”, the binding signal is reported as 18200 fluorescence intensity (a.u.).
“GATGGACATTGTTTGCCATCACCGTCAACGACCGTTGACTCGGAGTCACCTAGTGCAG” was tested, and the binding signal was 12900 fluorescence intensity (a.u.).
For “CTGGATCTCCTCTCTCTCTCTCTCTCTCTGTCCTTCTTCTCGGAGTCACCTAGTGCAG”, the binding signal was 10800 fluorescence intensity (a.u.).
“GCTTGCTTTGTCACATGCAGTTTTACACCTTTTATTTCTCCGGAGTCACCTAGTGCAG” was tested, and the binding signal was 10400 fluorescence intensity (a.u.).
For “TCTCTGCTTCTCGTTGTTCTTGGTTGGTTGTTGTTGTAGACGGAGTCACCTAGTGCAG”, the binding signal was 19400 fluorescence intensity (a.u.).
For “TTCTTCTAGAGGAGGAGGAGGCGGCGGGGCGGCGGGCGAGCGGAGTCACCTAGTGCAG”, the binding signal was 17300 fluorescence intensity (a.u.).
With “CAGATCGACTCGACTCGACCAGGTTCTCTCGTTTTTACTCCGGAGTCACCTAGTGCAG” the binding signal was 9940 fluorescence intensity (a.u.).
With “GGGCTAGTGTTTTTATGGTGTGGTTGGGGATTCAGCTTGCCGGAGTCACCTAGTGCAG” the binding signal was 11600 fluorescence intensity (a.u.).
“TTTTTATTCCACCGCTTTGTCGTTCTCGCAATCTCGCTGTCGGAGTCACCTAGTGCAG” was tested, and the binding signal was 17700 fluorescence intensity (a.u.).
For “AGTAGCATTTGTTGACTTGTTGTATTCTTCTAGCCTTTTTCGGAGTCACCTAGTGCAG”, the binding signal was 13800 fluorescence intensity (a.u.).
In the case of “GAATTTTTTTTTATCATCTTTGACGGGCACACAAATTTTACGGAGTCACCTAGTGCAG”, the binding signal is reported as 8140 fluorescence intensity (a.u.).
“CGGGAGAGGGAGGTGATGATGGGGCGGCGGAGGATTGGAGCGGAGTCACCTAGTGCAG” was tested, and the binding signal was 8130 fluorescence intensity (a.u.).
In the case of “GCCCGCTGCTCTGCTCTCTCATCTTTTATCTCACTAAAATCGGAGTCACCTAGTGCAG”, the binding signal is reported as 8960 fluorescence intensity (a.u.).
In the case of “AATCGTTTTCTTTCTTGTCTTCAAACTTATTTTCCCGTTTCGGAGTCACCTAGTGCAG”, the binding signal is reported as 9600 fluorescence intensity (a.u.).
With “GCGAGAGGGGACTGGGGAGGGGAGGGGCGGCGCTCGCTGGCGGAGTCACCTAGTGCAG” the binding signal was 12500 fluorescence intensity (a.u.).
“ATTCTGATTGGGTGTGGTTGGTTTGATTTTCTGTTAAGCACGGAGTCACCTAGTGCAG” was tested, and the binding signal was 11700 fluorescence intensity (a.u.).
With “TTTCGATTGATTTTGCCTCCTGAAGCGTTGTCTAGCTTTTCGGAGTCACCTAGTGCAG” the binding signal was 8180 fluorescence intensity (a.u.).
In the case of “CATCAGTACAGGCCCAACTTAAAAATTGCTCGGCCCATTTCGGAGTCACCTAGTGCAG”, the binding signal is reported as 8850 fluorescence intensity (a.u.).
In the case of “TGGTGGGCGGTGGAGTTATTTTCTTAATAGAGCATTGAGACGGAGTCACCTAGTGCAG”, the binding signal is reported as 23900 fluorescence intensity (a.u.).
“TGTCAGTCACTGTCCCCTTCGTGGTCGTCTTCGCCACTTCCGGAGTCACCTAGTGCAG” was tested, and the binding signal was 9210 fluorescence intensity (a.u.).
In the case of “ACCACCACCACCACCGCCCGCCAAGCGCGGCCCGCCCGACCGGAGTCACCTAGTGCAG”, the binding signal is reported as 8720 fluorescence intensity (a.u.).
In the case of “ATCCTCATATCGTGTATCCGTATTCGTATCCCCGTATTTGCGGAGTCACCTAGTGCAG”, the binding signal is reported as 8230 fluorescence intensity (a.u.).
In the case of “TCGTTTCTTTGCCAGCTGCGCATCCATTCAGCCGGTCGTACGGAGTCACCTAGTGCAG”, the binding signal is reported as 12700 fluorescence intensity (a.u.).
With “ACTTTCTTTTTGGGCCTGAAACCACGACGGCCCTTTGTTCCGGAGTCACCTAGTGCAG” the binding signal was 8760 fluorescence intensity (a.u.).
With “TTTCATGTCGCTCCTTGTCGTTGCTGCTCTTTGGGTGCAACGGAGTCACCTAGTGCAG” the binding signal was 11100 fluorescence intensity (a.u.).
With “TTTGGGGATTTCTTTCTTATTTTTCTTTCCCTTTTTTTCCCGGAGTCACCTAGTGCAG” the binding signal was 10900 fluorescence intensity (a.u.).
With “CCGACTGCTCAATCACCACCGGTCTGACCGGCTACCAGAGCGGAGTCACCTAGTGCAG” the binding signal was 17200 fluorescence intensity (a.u.).
For “ACGCTGTTGTAATTCCAGATGTTGGTCAGTAGTCATTACTCGGAGTCACCTAGTGCAG”, the binding signal was 10700 fluorescence intensity (a.u.).
With “TGCGTGTTGTGTGTGTGGGTGATCTTTGGCGCGCCTCGTCCGGAGTCACCTAGTGCAG” the binding signal was 8120 fluorescence intensity (a.u.).
“ACTCCCTCCGTTTCACAATGTAAGTCATTCTAGCATTTCCCGGAGTCACCTAGTGCAG” was tested, and the binding signal was 9500 fluorescence intensity (a.u.).
For “TTTTCAGTAGATAACATCGTTGACTTTTCAACGAATATTTCGGAGTCACCTAGTGCAG”, the binding signal was 14400 fluorescence intensity (a.u.).
With “TTAGTGATTTCTTGTCTCCTGATCATCTGTAGTCTGTAGACGGAGTCACCTAGTGCAG” the binding signal was 8160 fluorescence intensity (a.u.).
In the case of “AGATCAGGTTTTCTCTTTGGTTGATTGTGTGTGGAAGATCCGGAGTCACCTAGTGCAG”, the binding signal is reported as 10100 fluorescence intensity (a.u.).
For “TCATCCGGTGCCTGTTGTCTCTTTCTTCTCTCTCACATACCGGAGTCACCTAGTGCAG”, the binding signal was 16600 fluorescence intensity (a.u.).
